# According to PubChem BioAssay AID2517 (National Center for Advancing Translational Sciences (NCATS), 2010):
# Where “and” joins values, the source holds several entries; their conditions need not be identical. Identical values can stand only once. Among all 350,000 compounds or so, about 1,200 (0.34%) were called active. Not shown: some 3% with an inconclusive outcome. Calls follow the shape of the dose curve; as a rule, active = well fitted inhibition curve with a large enough effect; inconclusive = small, poorly fitted or top-dose-only effect; inactive = no such curve, though single readings can be large or run the other way. Only a selection was taken, and actives are over-represented in it overall.
# Molecular target: DNA repair nuclease/redox regulator APEX1 (Homo sapiens) (UniProt P27695)
# Sequence (P27695 whole entry, looked up): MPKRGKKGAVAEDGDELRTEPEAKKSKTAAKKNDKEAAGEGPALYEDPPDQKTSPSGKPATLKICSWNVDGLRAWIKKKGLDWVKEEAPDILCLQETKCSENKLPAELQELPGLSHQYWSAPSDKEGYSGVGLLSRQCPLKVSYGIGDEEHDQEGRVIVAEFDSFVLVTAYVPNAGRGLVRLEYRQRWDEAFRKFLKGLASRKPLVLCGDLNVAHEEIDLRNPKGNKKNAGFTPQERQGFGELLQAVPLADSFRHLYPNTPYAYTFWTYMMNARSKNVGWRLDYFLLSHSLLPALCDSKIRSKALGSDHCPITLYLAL
# Test: qHTS Assay for Inhibitors of the Human Apurinic/apyrimidinic Endonuclease 1 (APE1); also: nearly all actives have a fitted effect of over 55% in size;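 as to activity change, negative = inhibition: plate controls were vehicle for no effect and reference inhibitor for full effect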
# Details: recombinant APE1, TAMRA/BHQ-2 abasic DNA cleavage fluorescence; activity change, negative = inhibition: at 65.8 µM (top of the series)
# How it was run: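 Kinetic fluorescence read (525 ex/598 em nm, three reads 60 s apart) of AP-site incision; signal = third minus first read. Enzyme 0.75 nM, dual-labelled THF duplex 50 nM, compound preincubation 15 min RT.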
# Potency is read from the fitted curve at half-maximal effect.
SMILES,"activity change, negative = inhibition",Potency
Nc1nc2c(nc(Cl)n2C2OC(CO)C(O)C2O)c(=O)[nH]1 (stereo unspecified),12.3% (inactive),
NC(=O)c1sc(-c2ccsc2)cc1N,1.82% (inactive),
CC(C)C[C@@H](CC(=O)N[C@@H](CCC(=O)O)CC(=O)O)NC(=O)[C@@H]1CCCC[C@H]1NC(=O)C[C@@H](NC(=O)C[C@H](Cc1c[nH]c2ccccc12)NC(=O)[C@@H]1CCCC[C@H]1N)C(C)C,-3.05% (inactive),
CC/C=C\C/C=C\C/C=C\C/C=C\C/C=C\C/C=C\CCC(=O)NC(C)C(=O)O (stereo unspecified),-0.719% (inactive),
COC(=O)C(C(=O)OC)[C@@H](NC=O)c1ccccc1,0.907% (inactive),
O=C(CCNC(=O)c1ccccc1Cl)NN=Cc1ccco1,-5.79% (inactive),
O=C(CSc1nnc(-c2ccco2)n1-c1ccccc1)NCCc1ccccc1,-4.34% (inactive),
CC(C)C1=CC2=CC[C@@H]3[C@](C)(CO)CCC[C@]3(C)C2CC1 (stereo partly specified),0.19% (inactive),
NC(=O)C1CCN(c2nc(-c3cccc(F)c3)cs2)CC1,16.9% (inactive),
CCCn1c(C)nc2c(NCCCCN(CC)CC)nc(C)nc21,-4.94% (inactive),
O=c1c(-c2cc(F)cc(F)c2)nc2cnc(Oc3ccccc3)nc2n1C[C@H]1CCCO1,3.92% (inactive),
C=C[C@](C)(O)CCC1C(=C)CCC2[C@@](C)(CO)CCC[C@@]12C (stereo partly specified),-0.9% (inactive),
COCCNC(=O)c1snc2ccc(Cl)cc12,-2.23% (inactive),
COc1ccc(CC(N)C(=O)NC2C(O)[C@H](n3cnc4c(N(C)C)ncnc43)O[C@@H]2CO)cc1 (stereo partly specified),-0.283% (inactive),
CCCn1c(-c2ccc(F)cc2)nc2c(NC3CCN(Cc4ccccc4)C3)nc(C)nc21 (stereo unspecified),7.5% (inactive),
Cc1nccn1CC(=O)N/N=C/c1ccc(O)c(O)c1,,25.1 µM (active)
CC/C=C\C/C=C\C/C=C\C/C=C\C/C=C\C/C=C\CCC(=O)NCCc1ccc(O)c(O)c1,-1.09% (inactive),
Cc1ccc(-c2nn(-c3ccccc3)cc2/C=C2\SC(=S)N(CCCCCC(=O)O)C2=O)o1,-84.3% (inactive),
COc1ccc2[nH]c(C(=O)N3CCN(C)CC3)c(C)c2c1,-10.7% (inactive),
O=C(CCNC(=O)c1ccccc1)NN=Cc1ccc(Br)o1,,15 µM (active)
CN(C(=O)COC(=O)c1cc(-c2ccco2)nc2ccccc12)C1CCS(=O)(=O)C1 (stereo unspecified),,7.94 µM (active)

SMILES,"activity change, negative = inhibition",Potency
COc1cccc(/C=C2/SC(=S)N(CC(=O)NC3C=CS(=O)(=O)C3)C2=O)c1 (stereo unspecified),37.3% (inactive),
COC(=O)c1ccc(C(NC(=O)OCc2ccccc2)/C(C)=C/[C@@H](C)C(=O)NCc2cc(C)on2)cc1 (stereo partly specified),0.278% (inactive),
CSc1nnc(SCc2nc3sc(C(=O)O)c(C)c3c(=O)[nH]2)s1,,25.1 µM (active)
O=C(Cc1c(O)c2ccccc2[nH]c1=O)NCc1ccccc1,-2.72% (inactive),
CCCCCCCC/C=C\CCCCCCCC(=O)NCC(=O)O,4.31% (inactive),
COc1cccc(S(=O)(=O)NCc2ccc(C(=O)NCc3ccccn3)cc2)c1,7.86% (inactive),
CC(C)C(=O)Nc1c(O)c2ccccc2[nH]c1=O,-2.89% (inactive),
C1CCC2OC2C1 (stereo unspecified),-0.558% (inactive),
O=C1C(c2[nH]c3ccccc3c2O)=Nc2ccccc21,,7.94 µM (active) and 3.98 µM (active)
C[C@H]1Cc2c(COc3ccccc3)nc3c(c2CO1)CN(C(=O)Nc1cccc(C#N)c1)CC3,-2.12% [at 12.4 µM] (inactive),
O=C(CCc1n[nH]c(=O)[nH]c1=O)N/N=C/c1ccc(Br)o1,-7.77% (inactive),
Cc1ccc(NC(=O)O[C@@H]2C(=O)c3cc(Br)ccc3O[C@H]2c2ccc3c(c2)OCO3)cc1Br,0.243% (inactive),
COc1ccc(/C=C(\C#N)C(=O)OCC(=O)N(C)C2CCS(=O)(=O)C2)cc1 (stereo unspecified),-0.493% (inactive),
O=C(NCc1ccccn1)c1ccc2nc(-c3ccco3)c(-c3ccco3)nc2c1,,10 µM (active)
COc1ccc2[nH]c3c(C)c4cc[n+](C)cc4c(C)c3c2c1,,12.6 µM (active)
C=C1CCN(C(CC(C)C)C(=O)N2CCOCC2)S(=O)(=O)c2ccccc21 (stereo unspecified),2.97% (inactive),
CN(C(=O)COC(=O)Cc1ccccc1[N+](=O)[O-])C1CCS(=O)(=O)C1 (stereo unspecified),8.91% (inactive),
Clc1ccc(CSc2nnc3c(n2)[nH]c2ccccc23)cc1,-0.131% (inactive),
CCOC(=O)C1=C(C)N=C2c3ccccc3C(=O)C2C1c1ccc(Br)cc1 (stereo unspecified),-2.57% (inactive),
CN[C@@H]1[C@H](O[C@H]2[C@H](O[C@H]3[C@H](O)[C@@H](O)[C@H](N=C(N)N)[C@@H](O)[C@@H]3N=C(N)N)O[C@@H](C)[C@]2(O)CO)O[C@@H](CO)[C@H](O)[C@H]1O,0.585% (inactive),
CCCCC/C=C\C/C=C\CCCCCCCCCC(=O)NCC(=O)O,3.32% (inactive),

SMILES,"activity change, negative = inhibition",Potency
COc1cccc(-c2cc(NCCc3c[nH]c4ccc(OC)cc34)ncn2)c1,3.71% (inactive),
O=C(O)CC(C(=O)O)C(CC(=O)O)C(=O)O (stereo unspecified),15.8% (inactive),
O=C1CSc2ccc(C(=O)NCc3ccccn3)cc2N1,6.27% (inactive),
CCOC(=O)C1=NOC(Cn2cc(C(C)=O)c(=O)[nH]c2=O)C1 (stereo unspecified),1.23% (inactive),
CNS(=O)(=O)c1cccc(C(=O)OCC(=O)N2c3ccccc3NC(=O)C2(C)C)c1,,15 µM (active)
Cc1cccc(-c2cc(=O)c3cc(C)ccc3o2)c1,-8.53% (inactive),
C#CCC(C(=O)OC)(C(=O)OC)C(C[N+](=O)[O-])c1ccccc1 (stereo unspecified),1.76% [at 12.4 µM] (inactive),
Cc1cccc2c3c(ccc12)C1=C(C(=O)C3=O)C(C)CO1 (stereo unspecified),9.79% (inactive),
CC[C@@]12C=C(/C=C/c3ccccc3)[C@](CC)(C1)[C@H](c1ccccc1)CC2=O,17.2% (inactive),
CC/C=C/C/C=C/C/C=C/CCCCCCCC(=O)OCC,-3.48% (inactive),
COc1ccc(C(=O)N2CCC3(CC2)CCN(c2ccccn2)CC3)cc1,4.46% (inactive),
COc1ccc2[nH]c(=S)cc(C)c2c1,17.4% (inactive),
COCCNC(=O)Nc1ccc2nc(-c3ccco3)c(-c3ccco3)nc2c1,,6.31 µM (active)
C=C1C(=O)C23C(O)C1CCC2[C@]12COC3(O)C(O)C1C(C)(C)CC[C@H]2O (stereo partly specified),-2.57% (inactive),
C#CCOCCOCCOCCNc1nc(N2CCN(C(=O)C(Cc3ccc(O)cc3)n3cc(C(N)CC(C)C)nn3)CC2)nc(N2CCN(C(=O)C(Cc3ccc(O)cc3)n3cc(C(N)C(C)CC)nn3)CC2)n1 (stereo unspecified),,31.6 µM (active)
CC(C)(C)n1ncc2c(=O)n(Cc3ccc(C(=O)c4ccccc4)cc3)cnc21,-0.344% (inactive),
COc1ccc2c(=O)cc(-c3ccccc3)oc2c1O,-7.77% (inactive),
CS(=O)(=O)NC(=O)CCC/C=C\C[C@H]1C(=O)C[C@@H](O)[C@@H]1/C=C/[C@H](O)COc1ccccc1,1.1% (inactive),
O=C(Nc1nc(-c2ccco2)c(-c2ccco2)s1)c1ccco1,11.9% (inactive),
